# Screens (PubChem BioAssay)
# D1 antagonist: Antagonist of Human D 1 Dopamine Receptor: qHTS. D(1A) dopamine receptor (Homo sapiens), P21728. HEK293 TREx D1 cells, calcium flux, dopamine EC80; active compounds read low. activity change, negative = inhibition, % at 10 µM. 360,000 compounds, 3.2% hits; in the data active = activity change below about -30%; note: % is set by controls: 0 for no effect and ±100 for the full control effect
#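 After overnight tetracycline induction at 30 C, force-coupled D1 HEK293 cells took up a no-wash calcium dye at room temperature. Compounds were added and monitored 180 s, and the response to EC80 dopamine was then recorded.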
# D1 agonist: Allosteric Agonists of the Human D1 Dopamine Receptor: qHTS; D(1A) dopamine receptor (Homo sapiens), P21728; HEK293 T-REx D1 cells, calcium flux, agonist mode; activation, % at 2 µM; 360,000 compounds, 1% hits; in the data active = activation above about 30%; note: 0% is about no effect
#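 Inducible HEK293 T-REx D1 cells, force-coupled to calcium signalling, were plated at 4000 cells/well with tetracycline and held overnight at 30 C. After no-wash calcium dye loading, compound-evoked calcium rise over 180 s flagged agonists.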
# D3 ag: qHTS of D3 Dopamine Receptor Agonist: qHTS; D(3) dopamine receptor (Homo sapiens), P35462; 410,000 compounds, 0.58% hits; D3R DiscoveRx beta-arrestin cells, luminescence, 90 min; max activation, %; AID 652048, 2013; in the data active = max activation above about 30%; note: 0% is about no effect
# Target sequence (P35462 whole entry, looked up): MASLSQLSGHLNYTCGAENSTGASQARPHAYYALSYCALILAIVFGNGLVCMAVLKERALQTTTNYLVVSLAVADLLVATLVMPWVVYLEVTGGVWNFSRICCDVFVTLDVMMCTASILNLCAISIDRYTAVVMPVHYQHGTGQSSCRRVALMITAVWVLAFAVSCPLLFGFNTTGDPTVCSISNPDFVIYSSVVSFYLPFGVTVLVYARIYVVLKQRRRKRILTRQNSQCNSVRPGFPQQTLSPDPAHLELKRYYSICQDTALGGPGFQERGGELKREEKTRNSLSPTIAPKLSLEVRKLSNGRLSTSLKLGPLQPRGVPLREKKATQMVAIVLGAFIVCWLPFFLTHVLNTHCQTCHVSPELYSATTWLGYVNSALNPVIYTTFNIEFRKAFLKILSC
#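 Cells at 1500/well, incubated overnight, then treated with pinned compounds (dopamine as control) for 90 min at 37 degrees C. DiscoveRx reagent added for 30 - 60 minutes at room temperature; luminescence read.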
# DRD3 antagonist: qHTS of D3 Dopamine Receptor Antagonist: qHTS; D3R cells, DiscoveRx beta-arrestin luminescence, antagonist mode; active compounds read low; 360,000 compounds, 2.5% hits; max response, negative = inhibition, %; D(3) dopamine receptor (Homo sapiens), P35462; in the data active = max response below about -50%; inconclusive = no clear call, values can overlap the other calls; note: % is set by controls: 0 for no effect and ±100 for the full control effect
#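 Cells plated overnight at 1500 cells/well, then exposed to library compounds with dopamine controls for 90 minutes at 37 degrees C. DiscoveRx reagent added for 30–60 minutes at room temperature; luminescence read, quantitative HTS format.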
# D1 potentiator: Potentiators of Human D1 Dopamine Receptor: qHTS. D(1A) dopamine receptor (Homo sapiens), P21728. HEK293 TREx D1 cells, calcium flux, dopamine EC20 potentiation. potentiation, % at 10 µM. 360,000 compounds, 0.036% hits. AID 504651, 2011; in the data active = potentiation above about 30%; note: 0% is about no effect
# * = called active by the depositor; ? = inconclusive; nt = not tested or not shown. Only some compounds are listed: those with a hit (about 6% of all), similar ones and a draw of the others.
SMILES,D1 antagonist,D1 agonist,D3 ag,DRD3 antagonist,D1 potentiator
O=C(NC1CCCC1)C1C(c2ccc(C(F)(F)F)cc2)=Nc2ccccc2N1C(=O)c1cc2ccccc2[nH]1 (stereo unspecified),nt,nt,-7.2,-0.9,nt
CCN(CC)CCN1C(=O)C(=O)/C(=C(/O)c2ccc(OC)cc2)C1c1ccco1 (stereo unspecified),-34.0*,1.7,-5.8,-8.2,0.3
O=C(Nc1ccc(F)cc1F)N1CCCN(c2ccc(C(F)(F)F)cn2)CC1,-12.9,10.1,6.5,17.9,-2.2
O=S(=O)(c1ccc(Cl)cc1)N1CCCCCC1,3.9,0.1,1.2,-9.5,-1.0
Cc1cccc(C)c1NC(=O)c1nc(S(=O)(=O)Cc2ccccc2)ncc1Cl,-22.7,-0.5,-22.6,-63.8*,-1.1
O=S(N1CCCCC1)C12CC3CC(CC(C3)C1)C2 (stereo unspecified),-5.4,2.2,4.0,4.5,-1.6
Cc1cc2c(s1)c1cnn(Cc3c(F)cccc3F)c(=O)c1n2C,-10.2,1.1,nt,nt,7.2
CCCCN(CCCC)Cc1cc2ccccc2c2c1COC2,19.0,5.5,-10.6,-1.0,3.1
O=C(CN1c2ccccc2Sc2ccccc21)NNC(=O)Nc1ccc(Cl)cc1,-35.6*,0.4,3.6,8.1,-11.0
CCCCCCCN(c1ccccc1)[C@@H]1C[C@H]2CCCC(=O)N3CC[C@@H](C1)[C@@H]23,nt,nt,-20.5,18.6,nt
Cc1ccc2c(c1)N(C(=O)Nc1cccc(C)c1C)CCO2,2.2,2.1,-6.9,nt,-1.4
CN1CCc2c(sc(/N=C/c3c[nH]c4ccccc34)c2C(N)=O)C1,-25.9,3.7,-20.6,-51.5*,-5.0
Cc1ccc2c(c1)COc1c3ccc(C(=O)N[C@@H](CO)C(C)C)cc3nn1-2,-6.7,2.3,0.0,0.0,-0.8
CCC1S/C(=N/N=C/c2ccco2)N(Cc2ccc(F)cc2)C1=O (stereo unspecified),-2.9,3.2,0.0,-9.7,4.1
Nc1c(-c2nc(-c3cccs3)no2)nnn1-c1ccccc1Cl,1.0,1.7,3.5,nt,-1.3
CCN(CC(=O)Nc1ccc(NC(C)=O)cc1)C(=O)CCCOc1ccc(C(C)(C)C)cc1,0.0,31.8*,2.1,5.8,6.6
Cc1[nH]n2c(=O)cc(-c3ccccc3Cl)nc2c1-c1ccccc1,16.2,-0.9,-6.0,nt,-1.0
O=C(COc1ccccc1)NCC(c1ccco1)N1CCN(c2ccc(F)cc2)CC1 (stereo unspecified),-64.2*,21.9,-15.2,0.5,-2.6
COc1cccc(CNS(=O)(=O)c2ccccc2Br)c1OC,nt,nt,32.2*,5.6,nt
CCOc1ccc(C2c3c(oc4cc(C)c(C)cc4c3=O)C(=O)N2c2ccccn2)cc1 (stereo unspecified),5.5,0.0,7.4,nt,-2.4
CC(=O)Nc1ccc2c(c1)Cc1cc(N3C(=O)C=CC3=O)ccc1-2,nt,nt,-6.9,-64.1*,nt
CC(=O)c1cccc(NC(=O)N2C3CCC2CC(O)(c2cccnc2)C3)c1 (stereo unspecified),1.0,3.1,0.6,-14.6,2.5
COCCNC(=S)N(CCc1c(C)[nH]c2ccc(Cl)cc12)Cc1cccs1,12.8,1.5,-0.5,0.0,-3.9
COc1ccc(CC(O)CC2c3c(cc4c(c3OC)OCO4)CCN2C)cc1 (stereo unspecified),9.5,2.8,-20.0,-68.9*,-1.8
COc1cccc(/C=N/n2c(COc3ccccc3)n[nH]c2=S)c1OC,-8.4,1.4,-0.5,-6.0,-0.8
SMILES,D1 antagonist,D1 agonist,D3 ag,DRD3 antagonist,D1 potentiator
O=Cc1ccc(N2CCCC2)o1,1.0,1.3,1.6,14.5,0.2
Cc1cc(Cl)ccc1Oc1ncnc2oc(-c3ccccc3)cc12,1.9,2.9,-7.1,-2.0,-0.2
Cc1cc(C)cc(NC(=O)COC(=O)COc2ccc(N(C)S(=O)(=O)c3cccs3)cc2)c1,nt,nt,-5.7,-7.9,nt
CCCC(=O)O[C@]1(C(=O)COC(=O)CC)[C@@H](C)C[C@H]2[C@@H]3CCC4=CC(=O)C=C[C@]4(C)[C@@]3(F)[C@@H](O)C[C@@]21C,nt,nt,-7.4,nt,nt
CCOC(=O)C1=CN(Cc2cccc(F)c2)S(=O)(=O)N(CC)C1c1ccccc1 (stereo unspecified),nt,nt,0.0,-25.5,nt
COc1cccc(CN2CCc3ccc(NC(=O)CCc4ccc(C)cc4)cc3C2)c1O,-31.4*,2.2,-20.5,?,2.8
C=CCOC(=O)C1=C(C)NC(SCC(=O)Nc2nccs2)=C(C#N)C1c1cccs1 (stereo unspecified),-75.5*,1.7,2.5,6.6,-21.8
CCCCNc1cc(NC(C)=O)cc2cc(OC)c(OC)cc12,-25.2,1.2,53.3*,-74.9*,-6.1
COc1ccc(Cn2cc(Cn3c4ccccc4c(=O)n3C(C)C)nn2)cc1,nt,nt,-0.9,0.0,nt
CCCN1C2CCCC1CC(NC(=O)c1ccccc1OCC)C2 (stereo unspecified),-81.3*,0.7,-6.0,?,-1.7
CCCN(CCC)CCNC(=O)c1cc(Sc2ccc(Cl)cc2)nc2ccccc12,-11.7,11.1,-17.0,nt,-3.5
COc1ccc(-c2cc(C(=O)O)c3c(C)nn(-c4ccccn4)c3n2)cc1,-40.1*,4.2,-3.8,-7.0,-5.2
CCCCCn1nc(-c2ccccc2)c2nc3ccccc3nc21,20.6,37.3*,-3.0,-1.7,6.9
c1ccc(-c2csc(-n3cccn3)n2)cc1,-5.6,0.7,5.1,6.2,-2.5
O=C(c1ccco1)N1CCN(CCOCCOc2cccc3ccccc23)CC1,-52.8*,0.7,88.6*,-6.2,2.1
Cc1ccc(C)c(Cn2c3ccccc3c3cnn(CC(=O)NC(C)CCc4ccccc4)c(=O)c32)c1 (stereo unspecified),-1.2,1.0,-2.5,nt,-3.3
O=C(NCCN1CCN(c2ccccc2F)CC1)c1ccc2nc3ccccc3c(=O)n2c1,7.5,-0.3,3.5,-58.4*,1.9
O=C1C2CCCCN2C(=O)N1CCN1CCN(c2ccc([N+](=O)[O-])cc2)CC1 (stereo unspecified),-32.7*,7.3,-14.7,0.0,6.0
Cc1nc2ccccc2cc1OCc1ccccc1,-59.0*,16.8,5.1,7.7,-6.7
CCN1CCN(C(=O)c2ccc3c(=O)n(CCC4=CCCCC4)c(=O)[nH]c3c2)CC1,6.1,3.9,-12.3,-53.8*,3.4
CC1(C(=O)NCc2cccc3ccccc23)CCN1C(=O)C1(c2ccccc2)CCCC1 (stereo unspecified),nt,nt,0.8,-0.3,nt
COC(=O)c1ccc(CSc2nc3c(cnn3-c3ccc(C)cc3)c(=O)[nH]2)o1,-11.7,-2.6,35.2*,19.5,-5.8
Cc1ccccc1-c1cc(C(=O)Nc2nc3c(s2)CCCC3)c2ccccc2n1,-5.2,3.0,-58.1,-90.7*,10.2
CN(C)/C=C1\C=C2C(=O)c3ccccc3N2C1=O,-62.3*,335.0*,4.6,13.5,1.8
